From PubChem BioAssay (EPA / NIEHS)
Records with an inconclusive call do not appear. Activity calls are given as the source filed them. The calls were made as follows: active = hit-call score of the fitted dose curve at least 0.9, where 1 is the maximum; inconclusive = response in the unintended direction; inactive = score below 0.9.

Assay: ATG_M_19_TRANS: Attagene TRANS-FACTORIAL HepG2 Assay for M19 Transcription Factor (Internal Marker) (AID 2282974)
Details: HepG2 Attagene TRANS-FACTORIAL M19 internal marker reporter
Procedure: ATG_TRANS is a cell-based, multiplexed-readout assay that uses HepG2, a human liver cell line, with measurements taken at 24 hours after chemical dosing in a 24-well plate.ATG_M_19_TRANS is one of 30 assay component(s) measured or calculated from the ATG_TRANS assay. It is designed to make measurements of mRNA induction, a form of inducible reporter, as detected with fluorescence intensity signals by Reverse transcription polymerase chain reaction (RT-PCR) and Capillary electrophoresis technology.Data from the assay component ATG_M_19_TRANS was analyzed into 1 assay endpoint. This assay endpoint, ATG_M_19_TRANS, was analyzed in the positive analysis fitting direction relative to DMSO as the negative control and baseline of activity. Using a type of inducible reporter, measures of mRNA for gain-of-signal activity can be used to understand the background control at the transcription factor-level as they relate to the gene . Furthermore, this assay endpoint can be referred to as a secondary readout, because this assay has produced multiple assay endpoints where this one serves a background control function. To generalize the intended target to other relatable targets, this assay endpoint is annotated to the background measurement intended target family, where the subfamily is internal marker.
Human liver HepG2 cells are transiently transfected with multiple reporter transcription units (MRTUs) in 6-well plates using FuGene 6 reagent (Roche; 3 ml FuGene/1 mg DNA). The MRTU constructs are regulated by a cis-regulating element (promoter). […] A major difference between the CIS and TRANS system is that in CIS activities of endogenous TFs are measured, whereas the TRANS assay evaluates changes in activities of exogenous, chimeric NR-Gal4 proteins. […] At the end of 24 hour incubation, total RNA was isolated using TriZol reagent (Invitrogen). The isolated RNA is then reverse-transcribed using oligo(dT) primer and Mo-MLV reverse transcriptase (Invitrogen) with DNAse I (Ambion) treatment for 30 min. The one-tenth of the produced cDNA was amplified by PCR using Taq DNA polymerase (Invitrogen) and two reporter sequence-specific primers. The PCR products were fluorescently labeled by primer extension with 6-arboxyfluorescein (6-FAM) 5'-labeled reporter sequence-specific primer (2 min at 95 C, 20 s at 68 C and 10 min at 72 C) and these products were digested with 5U of HpaI (New England Biolabs) for 2h at 37 C. The fragments were purified using Qiaquick PCR columns (Qiagen), analyzed on an ABI 3130xL genetic analyzer (Applied Biosystems) with peak positions identified by using a set of X-rhodamine (ROX)-labeled MapMarker1000 molecular weight standards (BioVentures). The raw capillary electrophoresis data was processed using Attagraph software (Attagene).

outcome, inactive:
O=C(C(Cl)Cl)N1CCOC12CCCCC2
CCC(CC)C(=O)O
CCCCCCCC(C)=O
CCN(CCO)c1cccc(C)c1
O=S(=O)(O)c1cc(S(=O)(=O)O)c2ccc3c(S(=O)(=O)O)cc(S(=O)(=O)O)c4ccc1c2c43
CCCCCCCCCCCCCOP(=O)(O)O
OC1CCCC1
Nc1ccc(N=Nc2ccccc2)c(N)n1
Cc1cccc(N)n1
c1cc(C(c2ccc(OCC3CO3)cc2)C(c2ccc(OCC3CO3)cc2)c2ccc(OCC3CO3)cc2)ccc1OCC1CO1 (stereo not given)
C#CC1(O)CC[C@H]2[C@@H]3CCC4=CCCC[C@@H]4[C@H]3CC[C@@]21C (stereo not given in full)
CCOC(=O)c1ccc(N(C)C)cc1
O=C(O)CCCC[C@@H]1SC[C@@H]2NC(=O)N[C@@H]21
CN(C)CCCN(C)C
Cc1ccc(C(C)(C)C)cc1
Cc1ccc(C(C)c2ccc(C)c(C)c2)cc1C
OCCNCc1ccccc1
CC(C)C(=O)C(C)C
CC(C)(Oc1ccc(C2CC2(Cl)Cl)cc1)C(=O)O (stereo not given)
CC(C)(C)c1ccc(N)cc1
Nc1ccc(-c2ccc(F)cc2)cc1
CC1=NC(C)OC1C (stereo not given)
O=S(=O)(O)c1ccc2cc(O)c(S(=O)(=O)O)cc2c1
CCCCCCCCc1ccc(Nc2ccc(CCCCCCCC)cc2)cc1
CC1(C)S[C@@H]2[C@H](NC(=O)COc3ccccc3)C(=O)N2[C@H]1C(=O)O
CC(=O)c1ccc2c(c1)CCCC2
C=C(C)C(=O)OCC(C)C
CC=CC(=O)N(CC)c1ccccc1C
CCCCC/C=C\CCC=O
NC(=O)NNC(N)=O
C=C(C)[C@@H]1CCC2=CCC[C@@H](C)[C@]2(C)C1
C(=CC=Nc1ccccc1)C=CNc1ccccc1
CO[Si](OC)(OC)c1ccccc1
COC(=O)c1c(C)cc(O)c(C)c1O
[Cl][Nd]([Cl])[Cl]
COc1cc(NC(=O)CC(C)=O)c(OC)cc1Cl
CCCCCc1ccc(Cl)cc1
CCC(CO)CO
ON(Cc1ccccc1)Cc1ccccc1
CCCCCCCC/C=C\CCCCCCCC(=O)OCCO
